# Hits are enriched below; roughly 7.2% of the tested compounds scored in any of these assays.
# AHR activator = human AHR activation. AHR-responsive luciferase reporter cells, luminescence. activation, % at 5 µM. P35869. hit rate 2.5% among 320,000; in the data active means activation above about 47%;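 further: 0% = vehicle wells and 100% = reference agonist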
# Target sequence (P35869 whole entry, looked up): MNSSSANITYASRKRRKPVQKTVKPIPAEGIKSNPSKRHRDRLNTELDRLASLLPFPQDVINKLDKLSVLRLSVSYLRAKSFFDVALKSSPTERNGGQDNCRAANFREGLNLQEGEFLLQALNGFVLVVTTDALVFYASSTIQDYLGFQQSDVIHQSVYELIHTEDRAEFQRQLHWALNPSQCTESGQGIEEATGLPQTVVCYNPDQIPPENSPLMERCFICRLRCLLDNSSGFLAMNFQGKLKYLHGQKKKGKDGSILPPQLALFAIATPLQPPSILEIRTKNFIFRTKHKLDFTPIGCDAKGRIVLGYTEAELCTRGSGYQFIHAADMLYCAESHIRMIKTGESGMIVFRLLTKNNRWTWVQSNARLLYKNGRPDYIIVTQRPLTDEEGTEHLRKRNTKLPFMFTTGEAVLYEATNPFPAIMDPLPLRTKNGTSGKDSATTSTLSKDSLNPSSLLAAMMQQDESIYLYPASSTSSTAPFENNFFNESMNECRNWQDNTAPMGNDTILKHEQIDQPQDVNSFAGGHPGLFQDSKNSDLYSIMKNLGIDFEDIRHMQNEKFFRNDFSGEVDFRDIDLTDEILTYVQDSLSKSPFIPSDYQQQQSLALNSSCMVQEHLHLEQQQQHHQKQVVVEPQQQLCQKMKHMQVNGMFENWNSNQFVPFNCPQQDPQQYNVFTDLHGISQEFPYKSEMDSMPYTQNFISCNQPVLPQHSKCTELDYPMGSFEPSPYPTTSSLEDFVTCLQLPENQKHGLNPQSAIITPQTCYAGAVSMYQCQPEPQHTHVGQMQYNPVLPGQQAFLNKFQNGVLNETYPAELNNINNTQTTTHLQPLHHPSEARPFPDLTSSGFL
# Efflux pump mplx = antifungal efflux pump inhibition, Nile Red retention | S. cerevisiae Candida pump triplex | hit rate 0.44% among 330,000 | inhibition, % at 10 µM;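 active means plate passing quality check with inhibition over a set limit, or well fluorescence over plate mean plus 4 SD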;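 further: Nile Red retained in pooled yeast measured as flow cytometry median fluorescence; 0% = buffer negative control and 100% = Enniatin B positive control; higher means more Nile Red kept so more efflux inhibition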
# ALR inh = blocks human ALR sulfhydryl oxidase activity. P55789. purified ALR, DTT oxidation, H2O2 HRP-luminol luminescence. inhibition, % (no concentration beside the values). hit rate 3.8% among 290,000. AID 485317;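 active means mean replicate inhibition above about 79%, with every replicate also reaching it, limit read from the data; inconclusive means only one of the two criteria met; inactive means mean below limit and not every replicate reaching it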
# Mot1-301 SUMO = blocks SUMOylation pathway, rescuing yeast Mot1-301 growth; S. cerevisiae Mot1-301 growth rescue, ATP luminescence, 38.5C; percent above DMSO median, 100 means doubled; growth rescue, % at 18.8 µM; hit rate 1% among 320,000;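 active means every valid replicate shows activation above 250% relative to neutral control wells; inactive means the rest, any valid replicate at or below 250%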;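 further: OY570 slx delta 5 strain wells were the positive control but not used for scaling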
# A1 inh = inhibitors of the anti-apoptotic protein A1, read as caspase activation. hit rate 0.066% among 330,000. MEF A1-2A-BIM cells, Caspase-Glo 3/7 luminescence, 3 h; percent of clofoctol response, vehicle zero. caspase activation, % (test concentration not listed);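 active means over half of replicate activation scores above 10%, or exactly half above 10 with the replicate mean above 10; inconclusive means replicate mean below 10 yet half the replicates above 10; inactive means over half of replicates below 10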
# VLA-4 inh = inhibition in a human VLA-4 binding assay. VLA-4 expressing cells, ligand binding flow cytometry. inhibition, % (about 7 µM as worked out from the volumes in the protocol). hit rate 0.2% among 330,000. AID 2557; in the data active means inhibition above about 50%
# Numbers without * were called inactive; ? = inconclusive; . = not tested or not shown; + = active, no number.
SMILES,AHR activator,Efflux pump mplx,ALR inh,Mot1-301 SUMO,A1 inh,VLA-4 inh
O=C(NNc1c2ccccc2nc2ccccc12)C(O)c1ccccc1 (stereo not given),13,0,99*,4,0,0
CCOc1ccc(/C(O)=C2/C(=O)C(=O)N(CCCN3CCOCC3)C2c2ccc(C)cc2)cc1C (stereo not given),.,0,10,20,1,13
CC(C)(C)c1cn(-c2ccccc2)c(=S)[nH]1,5,0,?,10,0,9
O=C(Nc1ccc(Br)cc1)c1cc2ccccn2n1,57*,0,.,3,-8,-10
COc1ccc(N2CC(NS(=O)(=O)c3cccs3)CC2=O)cc1 (stereo not given),-2,0,-2,23,-1,2
Cc1cccc(C(=O)Nc2scc(CC(C)C)c2C(=O)O)c1,3,0,96*,-3,-2,-3
O=C(Nn1c(-c2ccccc2)nc2ccccc2c1=O)C1CCC1,47*,0,0,17,0,-7
COc1ccc(-c2[nH]ncc2/C=C(\C#N)C(=O)NC2CC2)cc1,29,0,-3,0,0,-8
Cc1[nH]c2ccccc2c1CCO,2,0,-15,113,0,9
CC(=O)c1cn(CC(=O)Nc2ccccc2F)c2ccccc12,16,0,-5,-5,0,24
O=C(Nc1ccc(Cl)cc1)Nc1ccc(Cl)c(Cl)c1,21,0,0,15,0,11
Cc1cc(=O)oc2cc(OCC(=O)N3CC[C@@]4(O)CCCC[C@H]4C3)c(Cl)cc12,-1,0,-4,4,1,-9
CCC1CCCCN1C(=S)Nc1ccc(OC(F)F)cc1 (stereo not given),0,0,8,-2,1,11
COCCn1c(SCC(=O)NCC2CCCO2)nc2c([nH]c3ccccc32)c1=O (stereo not given),59*,0,0,-11,0,-8
N#CCC(=O)Nc1ccc(C(=O)NNC(=S)NC2CCCCC2)cc1,2,0,94*,4,-1,0
COCn1c(-c2cccc(Br)c2)nc2ccccc21,53*,0,3,426,.,-9
COc1cc(NC(=O)c2ccno2)cc(C(=O)Nc2cccc(C(F)(F)F)c2)c1,64*,0,-3,-13,0,10
CC(OC(=O)c1snc(C(=O)NC2CCCCC2)c1N)C(=O)NC1CCCCC1 (stereo not given),2,0,0,6,1,4
COCCNC(=O)C(c1ccncc1)N(C(=O)c1sc(C)nc1C)c1cccc(C)c1 (stereo not given),5,0,-8,+,-2,2
CN1c2ccc([N+](=O)[O-])cc2N(C)C1(C)c1ccccc1 (stereo not given),.,0,99*,65,0,4
O=C(c1ccc([N+](=O)[O-])cc1[N+](=O)[O-])N1CCN(C(=O)C2CCCO2)CC1 (stereo not given),1,0,-50,-2,1,17
O=C1CC2(CCN(C(=O)COc3ccccc3F)CC2)Oc2ccccc21,0,0,-5,602*,0,-3
O=C(CCC(=O)N(CC(=O)NC1CCCC1)c1ccccc1F)Nc1nccs1,0,0,.,327,1,0
COc1ccc(C(=O)NNC(=O)COc2ccc(Cl)cc2)c(OC)c1,73*,0,-12,4,2,1
COc1ccc(-c2cc3cc4c(cc3cn2)OCO4)cc1,39,0,1,210,-4,0
SMILES,AHR activator,Efflux pump mplx,ALR inh,Mot1-301 SUMO,A1 inh,VLA-4 inh
Cc1ccc(NC2CCCN(C(=O)CCc3scnc3C)C2)cc1C (stereo not given),50*,0,99*,-15,1,5
CN(C)c1ccc(/C=N/NC(=O)c2ccccn2)cc1,33,0,87*,-11,-8,4
C/C(=N\NS(=O)(=O)c1ccc(Br)cc1)c1ccncc1,1,0,-7,-11,0,2
CC(C)N=c1scc(-c2cccs2)n1/N=C/c1ccc(O)c(O)c1O,3,0,88*,-6,0,0
O=c1nc2sc3ccccc3n2c(=O)n1-c1ccc(Cl)cc1,52*,0,-6,106,1,-10
CCCc1nc(SCc2cccnc2)c2c(=O)n(C)c(=O)n(C)c2n1,52*,0,16,14,-2,-4
O=C(NC1CCN(S(=O)(=O)c2ccccc2F)CC1)c1ccco1,0,0,-2,5,-1,-2
O=C(CCN1C(=O)C2CCCCC2C1=O)Nc1nc(-c2ccccc2)cs1 (stereo not given),9,0,.,8,0,14
COC(=O)CC1SC(=O)NC1=Nc1ccc(O)cc1 (stereo not given),0,0,96*,-9,1,5
COc1ccc(Cc2nc3ccc(C(=O)N(C)CC4COCCO4)cc3o2)cc1 (stereo not given),-4,0,10,-10,0,7
O=[N+]([O-])/C(C(Cl)=C(Cl)Cl)=C(\Nc1ccc(F)cc1)n1cncn1,28,0,96*,35,0,6
CCn1cc(Br)c(C(=O)Nc2sc3c(c2C(N)=O)CCCC3)n1,57*,0,1,-6,1,12
CCOc1ccccc1NC(=O)c1cc(=O)[nH]c2ccc(S(=O)(=O)N3CCOCC3)cc12,57*,0,.,-4,2,4
COC(=O)c1c(C(=O)OC)c(-c2ccc(C)cc2)n2c1CS(=O)(=O)C2,0,0,-6,4,1,10
COc1cc(NC(=O)c2cccc(C)c2)ccc1NC(=O)c1cc2ccccc2o1,26,0,-8,4,8.2*,-295
COc1cccc(-c2cc3nc(-c4ccccc4)cc(=O)n3[nH]2)c1,36,0,-3,-22,-5,5
Brc1ccc(-c2nnc3sc(CNCc4ccc5c(c4)OCO5)cn23)cc1,65*,0,-6,64,-1,-9
COc1cc(/C=C2\SC(=S)N(Nc3ccccc3)C2=O)ccc1O,3,0,?,352,-2,-190
FC(F)Oc1ccccc1/C=N/n1cnc2ccccc21,49*,0,-6,236,0,8
CN(CC#CC(O)(c1ccccc1)c1ccccc1)C(C)(C)C,0,0,3,-20,3,-4
O=C(O)CN1C(=O)C(=O)N(Cc2cccc(F)c2)C1=O,2,0,0,293,0,3
COC(=O)c1cc2c(ccn2-c2ccc(F)cc2)n1CC(C)C,24,0,-66,5,0,2
O=C(Nc1ccccc1N1CCCCC1)c1ccco1,0,0,97*,-1,0,16
COc1ccccc1OCCNc1cc(N2CCCCC2)ccc1[N+](=O)[O-],69*,0,-9,7,0,3
Cc1oc(-c2ccccc2Cl)nc1CS(=O)CC(=O)NCc1ccco1 (stereo not given),1,0,98*,4,0,-1
